Drawing on PubChem BioAssay, this text covers composite z-score, composite Z-score and z-score for 5 compounds.

SMILES strings stand for the structures. Calls of active or inactive are those of the source.

The target in test [1] is Albumin (Bos taurus) (UniProt P02769). In words: compounds binding labelled BSA control protein – biochemical, small-molecule microarray, Alexa647 label, 635/667 nm fluorescence, artefact control for SMM control protein annotation, profiling panel (AID 1118).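 Further: score merges 667 nm emission intensity and signal-to-noise per printed compound spot.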 To be noted: BSA-A647 binding, fluorescence 635 nm, higher = more signal.
A short description of test [2]: probe aXIP binding to arrayed compounds – biochemical, NeuroSMM set, 635/667 nm fluorescence, primary screen (AID 1119).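 Further: probe is the protein aXip251-270 applied at 1 µg/mL to compound-printed slides; binding of probe to printed compounds measured as 667 nm fluorescence plus signal to noise.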 To be noted: small-molecule microarray, higher = more signal, called active from +8 up or from −8 down.
A short description of test [3]: probe aNOTCH3 binding on compound microarray – biochemical, small-molecule microarray, 635/667 nm fluorescence, primary screen (AID 1120).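 Further: probe is a biotin-tagged antibody raised against NOTCH3 rather than NOTCH3 protein; score merges spot fluorescence near 667 nm with spot signal to noise.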 The settings on record: higher = more signal.
Test [4] in a line: probe aNOTCH2 binding on compound microarray – biochemical, small-molecule microarray, 635/667 nm fluorescence, primary screen (AID 1121).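 Further: score merges feature fluorescence read at 667 nm with its signal to noise.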 The settings on record: higher = more signal.
Test [5] concerns the target Carbonic anhydrase 2 (Homo sapiens) (UniProt P00918). The test can be described thus: compounds binding carbonic anhydrase 2 – biochemical, small-molecule microarray, Alexa647-labelled CAII, profiling panel (AID 1122). To be noted: CAII-A647 binding fluorescence, higher = more signal.
Test [6] in a line: COS7 lysate on small-molecule microarray, probe aHis, 635 nm (AID 1123).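 Further: z-score combines 667nm fluorescence intensity with signal-to-noise per printed compound spot.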 The settings on record: COS7 cell lysate, fluorescence, higher = more signal.
A short description of test [7]: probe aLAP1 signal on lysate-treated microarray – cell lysate, small-molecule microarray, COS7 lysate, primary screen (AID 1124).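 Further: lysate comes from COS7 cells expressing LAP1 and is applied at 0.3 µg/mL; score merges spot fluorescence near 667 nm with signal-to-noise over triplicate slides.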 To be noted: probe aLAP1, fluorescence, higher = more signal.
The test system of test [8] is Sam68 (KHDRBS1). The test can be described thus: compounds binding KHDRBS1 protein – biochemical, small-molecule microarray, 635 nm fluorescence, primary screen (AID 1125).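 Further: score merges 667 nm channel intensity with signal to noise over triplicate slides.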 The settings on record: higher = more signal.
Test [9] relates to Chordin-like protein 2 (CHRDL2). The test can be described thus: compounds binding chordin-like 2 – biochemical, small-molecule microarray, 635 nm fluorescence, primary screen (AID 1126).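 Further: printed compound slides probed with Chrdl2 protein at 4 µg/mL for 1 h at 4 C; score merges 667 nm emission intensity with signal to noise over three replicate slides.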 To be noted: fluorescence 635 nm, higher = more signal.
Test [10] addresses Concanavalin-A (Canavalia ensiformis) (UniProt P02866). The test can be described thus: compounds binding concanavalin A lectin – biochemical, small-molecule microarray, Alexa647 label, 635 nm, artefact control for SMM control protein annotation, primary screen (AID 1127).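 Further: z combines 667 nm emission intensity with signal-to-noise across three replicate slides.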 To be noted: ConA-A647 binding fluorescence, higher = more signal.
Test [11] is described as follows: compounds binding Alexa647 anti-His antibody – biochemical, small-molecule microarray, 635 nm fluorescence, artefact control for SMM control protein annotation, primary screen (AID 1128).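 Further: score merges feature fluorescence with signal-to-noise for each printed compound spot.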 To be noted: higher = more signal.
The subject of test [12] is Human papillomavirus type 1a E7 protein (residues 1-88). The test can be described thus: HPV1a E7 small-molecule binders, primary screen, biochemical, small-molecule microarray, residues 1-88, 635 nm (AID 1129). The settings on record: small-molecule microarray binding, fluorescence 635 nm; higher = more signal.
Test [13] addresses Focal adhesion kinase 1 (Homo sapiens) (UniProt Q05397). The test can be described thus: PTK2 protein binding on printed compound slides – biochemical, small-molecule microarray, 635/667 nm fluorescence, BSA, DTT, primary screen (AID 1130).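 Further: composite of spot emission at 667 nm and signal to noise over triplicate slides.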 To be noted: 635 nm fluorescence, higher = more signal.
For test [14], the system named is Fibrinogen (Alexa647-labelled). In words: Alexa647-fibrinogen binding to printed small molecules – biochemical, small-molecule microarray, 635/667 nm fluorescence, artefact control for SMM control-protein annotation, profiling panel (AID 1131).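 Further: z-score merges 667 nm fluorescence with per-spot signal-to-noise over triplicate slides.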 The settings on record: fibrinogen-A647 binding fluorescence, higher = more signal.
In test [15] the target is Follistatin (Homo sapiens) (UniProt P19883). The test can be described thus: FST protein binding to printed compounds – biochemical, small-molecule microarray, 635/667 nm fluorescence, primary screen (AID 1132). To be noted: 635 nm fluorescence, higher = more signal.
The target in test [16] is Fibroblast growth factor 2 (Homo sapiens) (UniProt P09038). In words: basic fibroblast growth factor binding to printed compounds – biochemical, small-molecule microarray, 635/667 nm fluorescence, primary screen (AID 1133). The settings on record: FGF2, fluorescence 635/667, higher = more signal.
Test [17] is described as follows: JC-1 mitochondrial potential readout, lung cancer cells – cell-based, A549, JC-1 fluorescence, basal, 24 h, 100 nL, profiling panel (AID 1138).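 Further: A549 lung adenocarcinoma cells under basal conditions with no added stimulus; test concentration not given here.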 The settings on record: higher = more signal.
For test [18], the system named is Lefty1. The test can be described thus: Lefty1 protein binding to printed compounds – biochemical, small-molecule microarray, 635/667 nm fluorescence, primary screen (AID 1139). To be noted: fluorescence 635/667, higher = more signal.
Test [19] has as its system wheat germ agglutinin (Triticum aestivum), Alexa647-labelled. The test can be described thus: Alexa647-WGA lectin binding to printed small molecules – biochemical, small-molecule microarray, 635/667 nm fluorescence, artefact control for SMM control-protein annotation, profiling panel (AID 1140).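 Further: score merges 667 nm feature emission with signal to noise over triplicate slides.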 To be noted: WGA-A647 binding, 635 nm fluorescence, higher = more signal.
In test [20] the target is Luciferin 4-monooxygenase (Photinus pyralis) (UniProt P08659). In words: inhibition of purified Photinus pyralis luciferase – biochemical, luminescence, purified enzyme, 2006 set, primary screen (AID 1141).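 Further: cell-free assay with purified firefly luciferase at 100 ng per well in PBS; test concentration not given here.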 The settings on record: purified firefly luciferase, SteadyGlo luminescence, 30 min; higher = more signal, called active from +8 up or from −8 down.
Luciferin 4-monooxygenase (Photinus pyralis), sequence (P08659 whole entry, looked up): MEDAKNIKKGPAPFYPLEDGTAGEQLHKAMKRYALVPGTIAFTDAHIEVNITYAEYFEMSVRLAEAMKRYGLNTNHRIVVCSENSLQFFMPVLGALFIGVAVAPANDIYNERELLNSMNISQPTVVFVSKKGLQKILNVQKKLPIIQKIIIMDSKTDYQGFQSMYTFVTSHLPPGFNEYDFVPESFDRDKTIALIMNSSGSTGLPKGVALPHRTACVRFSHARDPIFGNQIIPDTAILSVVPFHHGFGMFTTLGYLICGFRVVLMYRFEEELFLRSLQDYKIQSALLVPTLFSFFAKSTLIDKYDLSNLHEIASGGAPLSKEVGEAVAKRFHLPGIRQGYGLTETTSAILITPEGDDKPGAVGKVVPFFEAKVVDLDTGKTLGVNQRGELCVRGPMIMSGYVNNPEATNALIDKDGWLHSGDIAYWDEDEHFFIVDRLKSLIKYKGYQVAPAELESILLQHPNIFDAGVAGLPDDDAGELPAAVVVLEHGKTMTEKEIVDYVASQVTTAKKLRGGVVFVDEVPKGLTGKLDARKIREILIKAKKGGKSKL

Fibroblast growth factor 2 (Homo sapiens), sequence (P09038 whole entry, looked up): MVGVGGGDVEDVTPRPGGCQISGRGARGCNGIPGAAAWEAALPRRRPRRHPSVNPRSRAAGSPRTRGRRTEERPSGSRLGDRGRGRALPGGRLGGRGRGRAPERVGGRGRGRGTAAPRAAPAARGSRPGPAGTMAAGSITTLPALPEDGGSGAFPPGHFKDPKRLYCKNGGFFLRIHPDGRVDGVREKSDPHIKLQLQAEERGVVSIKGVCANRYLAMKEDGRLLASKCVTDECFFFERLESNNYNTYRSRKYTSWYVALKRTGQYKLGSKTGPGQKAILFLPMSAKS
Albumin (Bos taurus), sequence (P02769 whole entry, looked up): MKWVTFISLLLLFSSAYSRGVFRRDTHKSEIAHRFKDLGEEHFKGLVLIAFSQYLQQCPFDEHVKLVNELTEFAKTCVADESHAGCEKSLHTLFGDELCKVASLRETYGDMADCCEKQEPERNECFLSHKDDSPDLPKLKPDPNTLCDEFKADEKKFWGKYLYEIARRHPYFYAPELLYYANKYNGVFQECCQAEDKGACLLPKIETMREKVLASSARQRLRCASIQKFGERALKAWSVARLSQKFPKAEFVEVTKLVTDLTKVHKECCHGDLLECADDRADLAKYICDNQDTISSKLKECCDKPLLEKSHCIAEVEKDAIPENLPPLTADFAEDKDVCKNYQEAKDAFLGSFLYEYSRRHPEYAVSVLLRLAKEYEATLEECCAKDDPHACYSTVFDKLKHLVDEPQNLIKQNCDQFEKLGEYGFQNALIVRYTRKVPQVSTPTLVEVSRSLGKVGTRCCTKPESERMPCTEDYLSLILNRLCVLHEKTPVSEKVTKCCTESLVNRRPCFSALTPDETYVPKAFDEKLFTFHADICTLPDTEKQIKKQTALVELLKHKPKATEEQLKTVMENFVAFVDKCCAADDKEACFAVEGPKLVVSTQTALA
Follistatin (Homo sapiens), sequence (P19883 whole entry, looked up): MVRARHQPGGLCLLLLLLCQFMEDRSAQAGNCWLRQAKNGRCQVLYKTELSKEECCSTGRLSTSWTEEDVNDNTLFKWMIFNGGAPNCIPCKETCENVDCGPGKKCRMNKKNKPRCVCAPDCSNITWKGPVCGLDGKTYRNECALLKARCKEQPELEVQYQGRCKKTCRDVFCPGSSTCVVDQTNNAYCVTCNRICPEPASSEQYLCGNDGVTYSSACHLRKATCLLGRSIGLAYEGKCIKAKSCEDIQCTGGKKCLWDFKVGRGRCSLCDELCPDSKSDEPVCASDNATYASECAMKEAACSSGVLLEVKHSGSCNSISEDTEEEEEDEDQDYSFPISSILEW
Concanavalin-A (Canavalia ensiformis), sequence (P02866 whole entry, looked up): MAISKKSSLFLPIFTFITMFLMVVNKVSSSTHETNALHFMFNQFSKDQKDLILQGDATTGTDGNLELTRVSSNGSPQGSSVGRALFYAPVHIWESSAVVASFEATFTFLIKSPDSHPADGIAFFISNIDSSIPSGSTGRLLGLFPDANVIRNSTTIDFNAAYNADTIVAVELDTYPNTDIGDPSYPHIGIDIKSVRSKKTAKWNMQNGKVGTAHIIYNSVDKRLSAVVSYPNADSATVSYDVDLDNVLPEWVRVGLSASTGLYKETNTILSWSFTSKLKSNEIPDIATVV
Focal adhesion kinase 1 (Homo sapiens), sequence (Q05397 whole entry, looked up): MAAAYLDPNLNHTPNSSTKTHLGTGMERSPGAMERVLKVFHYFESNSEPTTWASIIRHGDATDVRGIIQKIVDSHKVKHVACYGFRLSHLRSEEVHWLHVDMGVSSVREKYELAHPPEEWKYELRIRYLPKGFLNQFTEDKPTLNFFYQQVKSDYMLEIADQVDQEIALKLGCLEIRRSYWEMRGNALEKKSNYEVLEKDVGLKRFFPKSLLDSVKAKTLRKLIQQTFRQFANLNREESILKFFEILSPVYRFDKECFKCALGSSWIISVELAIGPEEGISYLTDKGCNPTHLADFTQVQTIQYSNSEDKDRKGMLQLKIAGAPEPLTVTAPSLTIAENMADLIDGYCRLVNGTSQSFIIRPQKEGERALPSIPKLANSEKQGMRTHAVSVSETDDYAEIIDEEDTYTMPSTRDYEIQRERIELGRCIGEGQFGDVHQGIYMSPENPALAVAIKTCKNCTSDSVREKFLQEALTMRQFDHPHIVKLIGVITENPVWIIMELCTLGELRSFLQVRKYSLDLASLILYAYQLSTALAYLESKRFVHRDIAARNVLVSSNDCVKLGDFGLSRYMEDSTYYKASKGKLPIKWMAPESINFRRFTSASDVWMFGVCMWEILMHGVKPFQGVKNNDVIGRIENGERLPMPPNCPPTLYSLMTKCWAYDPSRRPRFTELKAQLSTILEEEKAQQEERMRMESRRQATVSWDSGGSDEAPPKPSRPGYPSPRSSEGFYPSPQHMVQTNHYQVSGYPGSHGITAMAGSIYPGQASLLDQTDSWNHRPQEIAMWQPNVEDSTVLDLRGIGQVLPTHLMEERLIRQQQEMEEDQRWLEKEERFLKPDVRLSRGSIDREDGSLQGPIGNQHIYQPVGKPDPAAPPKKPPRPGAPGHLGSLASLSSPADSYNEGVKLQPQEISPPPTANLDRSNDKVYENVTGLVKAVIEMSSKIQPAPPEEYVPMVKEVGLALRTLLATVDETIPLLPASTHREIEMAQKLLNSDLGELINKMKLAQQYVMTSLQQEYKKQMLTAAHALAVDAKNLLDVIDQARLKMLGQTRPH

Consider `CCOC(=O)[C@H](Cc1ccccc1)NC(=O)CCC1CC(OC(=O)NCCc2ccc(F)cc2)CC2(CCCC(COC(=O)NCC(c3ccccc3)c3ccccc3)O2)O1` (stereo not given in full), for which the composite z-score is 0.641 in [1]; -0.0893 in test [3]; -0.037 in test [4]; 0.16 in [5]; 1.04 in test [6]; 0.0435 in test [7]. Also, the composite z-score was determined as 1.32 in test [8]; 0.227 in [9]; 0.992 in test [10]; 0.999 in test [11]; 0.517 in test [12]; 0.111 in test [13]. The composite z-score in [14] was 0.7; in test [15], 0.831; in test [16] it was 0.563; in test [18], 0.68; in [19], 0.554. For the same compound, in test [2], the composite Z-score was 0.066 (inactive). In addition, the z-score in [17] is 0.597; in [20], 0.715 (inactive).

With `CCOC(=O)C[C@H]1[C@H](OC(=O)c2ccc(C(=O)c3ccccc3)cc2)[C@@H](NC(=O)c2ccc(-c3ccccc3)cc2)c2cc(OCCCO)ccc2N1C(=O)c1ccc2ccccc2n1`, the composite z-score in [1] was 0.0279; in [3] it was 0.0084; in [4], -0.101; in test [5], 0.0886; in test [6], 0.71; in test [7] it was -0.142. Also, the composite z-score in [8] came out at 1.31; in [9], 0.611; in test [10], 0.844; in test [11] it was 0.128; in test [12], 1.01; in test [13], 0.0723. For the same compound, the composite z-score in test [14] came out at 0.873; in [15] it was 0.864; in test [16] it was 0.688; in test [18], 1.07; in test [19], 0.185. Also, the composite Z-score in test [2] is 0.228 (inactive). The z-score in test [17] was 0.421; in test [20], 0.881 (inactive).

Turning to `COc1ccc(COC(=O)NN=C2C[C@@H](O)[C@@H](O)[C@@H]3[C@@H]4C(=O)N(Cc5ccc6c(c5)OCO6)C(=O)[C@@H]4CC[C@@H]23)cc1`, the composite z-score is -0.152 in [1]; 0.218 in test [3]; 0.015 in test [4]; -0.244 in test [5]; 0.115 in test [6]; 0.616 in test [7]. The composite z-score in [8] was -0.395; in test [9] it was -0.54; in [10], -1.3; in [11] it was -0.272; in [12], -0.568; in test [13], 0.256. The composite z-score in test [14] was 0.144; in test [15], -0.989; in test [16], -0.922; in [18] it was -0.86; in test [19], 0.247. Also, the composite Z-score in [2] is -0.463 (inactive). Also, the z-score in [17] is 0.982; in [20], -0.283 (inactive).

Consider `COC(=O)[C@@]1(Cc2ccc(F)cc2)[C@H]2c3cc(C(=O)N(C)C)n(Cc4ccc(OC)c(OC)c4)c3C[C@H]2CN1C(=O)c1ccccc1`, for which the composite z-score in [1] was 0.378; in [3], 0.194; in [4] it was 0.265; in [5], 0.866; in test [6], 0.383; in test [7] it was -0.253. Further, the composite z-score was -0.309 in test [8]; 0.106 in [9]; -0.189 in test [10]; 0.835 in test [11]; -0.267 in [12]; 1.71 in test [13]. Besides, the composite z-score in test [14] is 0.661; in [15], -0.405; in [16] it was -0.346; in test [18], -0.614; in test [19] it was 0.63. In addition, the composite Z-score in test [2] was 0.206 (inactive). Further, the z-score in [17] was 0.362; in test [20], 1.22 (inactive).

On to `O=C1[C@H]2[C@H]3[C@H](O)[C@H](O)CC(=NOC[C@@H](O)COCc4ccco4)[C@H]3CC[C@H]2C(=O)N1C1CCCCC1`, for which the composite z-score in [1] is -0.709; in [3], 0.0459; in test [4], -0.258; in test [5] it was -0.379; in test [6], -0.317; in test [7], -0.342. Also, the composite z-score in test [8] was 0.191; in test [9], 1.42; in [10], -0.843; in test [11], -0.0844; in test [12], -0.476; in [13], -0.329. In addition, the composite z-score was -1.02 in test [14]; 1.21 in test [15]; 1.07 in [16]; 1.3 in [18]; -1.22 in test [19]. The composite Z-score in [2] was -0.47 (inactive). The z-score was -0.948 in test [17] and 0.822 (inactive) in test [20].
